# Screening data from PubChem BioAssay.
# Sampled rows, rich in hits. Any-hit rate of the full collection: about 1.4%.
# a7 integrin act: activates integrin-mediated alleviation for muscular dystrophy. alpha7betagal myoblasts, beta-gal FDG fluorescence, 48 h. Potency, µM (doses to about 38.3 µM), for the others: at the highest dose activation, most hits filed as activators. 0.064% of 350,000 active. AID 624291;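 also: potency is read from the fitted curve at half-maximal effect; 100% = response of the positive control SU9516; nearly all actives have a fitted effect of over 60% in size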
#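 alpha7betagal+/- myoblasts (passage 13, 250/well) treated 48 h at 37C with compounds at 1:260 dilution of DMSO stock. Lysed, then beta-galactosidase activity read as FDG fluorescence (ex 480/em 540) after 30 min, with pre-read for autofluorescence.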
# IL-2 act: activates IL-2 in a cell-based reporter assay. AID 652025. activation, % (series mostly up to about 46 µM). 0.065% of 360,000 active. IL-2 activation reporter assay, cell-based qHTS; stimulated with anti-CD3/CD4/CD28 beads; in transgenic mouse T cells; in the data active = activation above about 50%; inconclusive = mostly about 30% to 49%; also: 0% is about no effect
#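 Unstimulated transgenic mouse T cells; 60-min compound exposure; bead-based TCR/CD4/CD28 stimulation; 18 h culture, 37 degrees C; dual fluorescence (EGFP, DsRed) plate cytometry.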
# BRCA1 expr up: increases BRCA1 expression; MCF7-BRCA1-FFLuc reporter, luminescence, 48 h; response scale: scaled: vehicle 0%, 10 µM genistein 100%; Potency, µM (series often up to 46.1 µM), for the others: at the highest dose activation, actives largely listed as activators; 1.1% of 380,000 active; also: potency is read from the fitted curve at half-maximal effect; nearly all actives have a fitted effect of over 80% in size
#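 Luminescence from a BRCA1-driven firefly luciferase in MCF7 cells was read after 48 h compound exposure at 37 C. Data normalized against DMSO and a 10microM genistein activation control, then curve-fitted across the titration.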
# Chronic BCR inh: blocks chronic active B-cell receptor signaling; AID 493014; 0.05% of 340,000 active; Potency, µM (highest dose often 46.1 µM), inactives show at the highest dose activity change, negative = inhibition, most hits filed as inhibitors; ABC-DLBCL IkBa-CBG/CBR reporter, luminescence ratio, 4 h; active = well fitted inhibition curve with a large enough effect in the signal ratio, with a control signal flat, not every such curve was filed as active; inconclusive = small, poorly fitted or top-dose-only effect, or effect the other way, or a change in a side signal; the % refers to the signal ratio;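 also: potency is read from the fitted curve at half-maximal effect; plate controls were basal doxycycline-induced cells for no effect and cells given 10 µM MG132 for full effect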
#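 Doxycycline induced both beetle luciferases in TMD8 lymphoma cells; IKK-driven degradation limits the IkappaBalpha-fused green signal, while red luminescence normalises for cell number and nonspecific effects. Compounds tested up to 46 uM, 4 hrs.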
# N370S GC: inhibitors or activators of N370S glucocerebrosidase for Gaucher disease; P04062; N370S GC spleen homogenate, 4MU-glucoside fluorescence; Potency, µM (highest dose often 59.4 µM), for inactives: at the highest dose activity change, negative = inhibition, hits mostly inhibitors; 0.092% of 330,000 active; AID 2101;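 also: potency is read from the fitted curve at half-maximal effect; 0% = full enzyme activity and -100% = no enzyme basal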
# Nrf2 activator: Nrf2 pathway activation; AREc32 ARE-luciferase reporter (MCF7-derived line), luminescence, 24 h; Potency, µM (top dose mostly 46.1 µM), for inactives: top-dose activation, usual class: activators; 0.31% of 410,000 active; also: potency is read from the fitted curve at half-maximal effect; % of control where 0% means no effect; nearly all actives have a fitted effect of over 65% in size
#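 AREc32 cells carrying an ARE-driven firefly luciferase reporter were seeded at 1000 cells/well in OPTI-MEM with 5% FBS, then exposed to compound for 24 hr at 37 deg C. Luminescence was read with Steady-Glo after 30 min at RT.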
# * = called active by the depositor; ? = inconclusive; . = not tested or not shown; [ ] = another dose, or the depositor's remark. Unless noted, calls follow the shape of the dose curve; as a rule, active = well fitted curve in the direction sought with a large enough effect; inconclusive = small, poorly fitted or top-dose-only effect, or another doubt; inactive = no such curve, though single readings can be large; an effect the other way counts as inactive or inconclusive.
SMILES,a7 integrin act,IL-2 act,BRCA1 expr up,Chronic BCR inh,N370S GC,Nrf2 activator
CN(C)c1ccc(/C=C/c2ccnc3cc(Cl)cc(Cl)c23)cc1,.,.,-16.9%,.,.,.
CCCN1CNc2c(c(=O)[nH]c(=S)n2CCc2cc(C)cc(C)c2)C1,.,.,-9.8%,.,.,.
CCCC/C(O)=C/c1nc2ccccc2[nH]c1=O,14.3%,4.5,-3.9%,14.6µM*,17.5%,0.7%
O=C(O)c1ccc(N/N=C/C(Br)=C/c2ccccc2)cc1,-52.1%,-0.3,?,?,-6.1%,?
Cc1cc(C)c2c(NC(=S)NC(=O)c3ccccc3)n[nH]c2n1,11.4%,0.1,-8.6%,10.3%,4.0%,3.0%
c1ccc2c(c1)nnn2-c1ncnc2sccc12,-11.1%,-0.3,-21.2%,3.6%,18.0%,3.98µM*
COC(=O)C1=NNC2(C)C(=O)N(c3ccc(C)cc3)C(=O)C12 (centres undefined),10µM*,0.1,-4.7%,-10.9%,0.2%,-0.3%
CCOC(=O)c1sc(-c2ccc(Br)cc2)cc1N,10.4%,-1.0,7.08µM*,?,2.2%[12.8 µM],3.5%
Cc1ccc(CSc2ncn(-c3ccccc3)n2)cc1,25.5%,0.9,11.2µM*,?,.,1.0%
O=C(NNC(=S)Nc1ccccc1Cl)c1ccccc1Br,3.9%,2.9,8.91µM*,?,1.3%,4.8%
O=C(CNC(=O)c1cccs1)OCc1ccc(Br)cc1,5.9%,2.1,17.2%,?,2.4%,-0.3%
Cc1cc(C)cc(N(CC(=O)NC2CCCC2)S(=O)(=O)c2c(C)[nH]c(=O)[nH]c2=O)c1,12.8%,0.2,6.5%,6.0%,3.55µM*,-0.5%
Cc1nc2ccccc2c(=O)n1NCc1cc(Br)cs1,6.2%,-0.3,-33.7%,7.5%,?,7.94µM*
COc1cc(/C=N/Nc2snc(SC)c2C#N)cc(OC)c1OC,-9.2%,0.5,-58.5%,22.1%,-14.7%,3.1%
Cc1ccc(-c2cn3c(n2)sc2cc(C(=O)NCc4cccs4)ccc23)cc1,.,.,.,.,.,3.6%
CN1CCN(C(=O)CCCOc2cc(=O)n(C)c3ccccc23)CC1,-18.0%,0.5,-8.3%,25.9µM*,0.7%,5.1%
NC(N)=NCCCC(NC(=O)C(N)Cc1ccc(O)cc1)C(=O)O (centres undefined),.,.,.,.,-3.9%,.
O=C1C[C@@H]2c3c(cccc3CN1Cc1ccccc1F)C[C@@H](O)[C@H]2O,4.9%,16.5,0.0%,.,.,0.3%
C[C@H]1CN([C@@H](C)CO)C(=O)c2cc(NC(=O)NC3CCCCC3)ccc2O[C@H]1CN(C)C(=O)Nc1ccc(C(F)(F)F)cc1,-5.2%,3.6,-41.6%,-0.8%,.,5.0%
COc1ccc2oc(C(=O)OCC(=O)/C(C#N)=C(\C)N)c(C)c2c1,?,0.7,82.1%,-2.1%,5.5%,1.6%
CCOc1ccc(S(=O)(=O)N2CCC(C(=O)N3CCCC3)CC2)cc1C,0.0%,-0.3,-28.9%,-1.8%,1.1%,-0.1%
Cn1c(=NC(=O)C2CCCCC2)sc2cc([N+](=O)[O-])ccc21,4.2%,2.5,17.6%,0.8%,20.8%,25.2%
CC(Cc1ccccc1)NC(=O)c1cc2ccccc2o1 (centres undefined),?,-0.3,7.08µM*,?,1.3%,-0.6%
COc1ccc(-n2[nH]c3c(cnc4ccccc43)c2=O)cc1,.,0.1,14.1µM*,.,.,3.3%
CC1(C)CC(=O)c2cnc(N3CCN(c4ccccc4)CC3)nc2C1,7.4%,-0.5,-4.9%,?,0.9%,0.0%
SMILES,a7 integrin act,IL-2 act,BRCA1 expr up,Chronic BCR inh,N370S GC,Nrf2 activator
COc1ccc(N(CC(=O)NC2CCCC2)S(=O)(=O)c2c(C)[nH]c(=O)[nH]c2=O)cc1,3.3%,-2.5,4.7%,-13.6%,8.91µM*,-1.1%
O=C(CN1CCN(C(=O)c2cncn2-c2ccccc2)CC1)Nc1ccccc1Cl,-5.7%,-4.8,4.4%,?,.,0.3%
COc1ccc(-c2cc3ccc(OCC(C)=O)cc3oc2=O)cc1OC,-6.2%,-1.9,10µM*,0.1%,?,-0.2%
CCOc1ccc(S(=O)(=O)Nc2cc(S(=O)(=O)N3CCOCC3)ccc2OC)cc1,7.5%,-0.8,-10.4%,-2.5%,.,-0.9%
Cc1ccc(Oc2ccc(Oc3ccc(C)cc3)nn2)cc1,6.9%,-1.1,42.9%,-1.6%,12.9%,1.8%
CC(/C=C/c1ccco1)=N/NC(=O)c1ccccc1Cl,-16.4%,-3.6,0.0%,?,5.0%,?
CCOc1cnc(-c2ccc(OC)cc2)o1,6.1%,-1.4,7.94µM*,1.6%,9.5%,4.7%
N=C1N(c2ccccc2)C(=S)C(=Nc2ccccc2)N1c1ccccc1,-26.5%,-3.6,-12.4%,.,.,7.4%
O=C1CCCc2[nH]c(=O)c(C(=O)NCc3ccccc3)cc21,.,.,7.7%,.,.,.
CCCC(=O)C1=C(c2ccc(C)c(C)c2)N(C(=O)CCC)n2c(CC)nnc2S1,.,.,.,8.2%,.,0.4%
COc1ccc(C(=O)Nc2cccc(C(=O)Nc3cc(C)ccn3)c2)cc1,1.5%,0.8,94.8%,.,.,3.1%
O=C(CCl)c1ccc2c(c1)CCCC2,.,.,-11.9%,.,.,.
COc1ccccc1OCCn1c(C(C)Oc2ccccc2)nc2ccccc21 (centres undefined),.,.,.,.,.,0.4%
CCc1cc2c(Nc3ccccc3O)nc(C)nc2s1,-1.5%,0.7,-53.9%,-0.6%,-3.9%,24.0%
O=C(/C=C/c1cc(Br)ccc1F)OCC(=O)N1CCOCC1,-12.8%,1.2,-5.9%,2.6%,.,11.2µM*
CC(C)(Oc1ccc(Br)cc1Cl)C(=O)Nc1ccon1,0.6%,-4.6,-17.6%,?,-8.9%,-0.1%
Cc1cc(C(=O)COC(=O)Cc2c(F)cccc2Cl)c(C)n1C,20.5%,-3.4,5.01µM*,.,.,1.9%
Cc1cc(/C(N)=N/OC(=O)c2cccc(Cl)c2)no1,-7.9%,1.3,32.2%,-10.3%,9.4%,29.0%
CCN(CC)c1ccc(/C=C2\CCC(/C=N/NC(=O)c3ccc(=O)n(C)c3)=C2N2CCOCC2)cc1,0.0%,70.7*,-54.5%,-8.0%,-3.2%,0.0%
C/C(=N/NC(=O)c1ccoc1C)c1ccc(NC(=O)C2CCCC2)cc1,29.1%,-0.6,5.62µM*,?,-1.0%,0.0%
Cc1cc2c(cc1C)-n1nnnc1C(N1CCN(C(=O)OCc3ccccc3)CC1)C(=O)N2 (centres undefined),.,-0.7,.,.,.,.
COc1ccc(-c2ccn(-c3cccc(F)n3)n2)cc1,3.0%,1.1,3.16µM*,13.1%,-2.5%,8.3%
CC(C)n1cc(/C=C/c2cc[n+](C)cc2)c2ccccc21,-85.5%,294.7*,-41.0%,?,-20.0%,0.1%[9.22 µM]
O=C(NCc1ccco1)Nc1ccc2nsnc2c1,-47.6%,-0.7,-24.7%,?,-2.8%,22.4µM*
Cc1ccc(/C(N)=N/OC(=O)c2ccc3c(c2)OCO3)cc1,2.0%,-3.4,?,2.6%,2.2%,8.1%
